Laboratory results published in PubChem BioAssay AID540300 (National Center for Advancing Translational Sciences (NCATS), 2011).
The other results are listed elsewhere or left out. Values without a mark were called inactive. Calls follow the shape of the dose curve; as a rule, active = well fitted curve in the direction sought with a large enough effect; inconclusive = small, poorly fitted or top-dose-only effect, or another doubt; inactive = no such curve, though single readings can be large or run the other way.

experiment: Inhibitors of DNA Polymerase Beta: Hit Validation in Klenow Fragment Assay; settings: Klenow exo- polymerase counter-screen, fluorescent DNA substrate; series mostly up to 57.1 µM; activity change, negative = inhibition: at the top concentration
Source text: The base excision repair system in human cells is a target for therapeutic modulation of the response to irradiation treatment and DNA-damaging drugs. A key enzyme in this system is the bi-functional DNA polymerase known as DNA polymerase beta (pol b). […] Using an integrated approach involving discovery of small molecule probes for pol b via qHTS and validation by crystallography and kinetics along with cell-based validation experiments, we will test the hypothesis that base excision repair can be strategically modulated in human cells by targeting pol b. Thus, we anticipate the pol b-specific probes emerging from this research will serve as starting points in the development of clinical agents for use in down regulation of DNA base excision repair during therapeutic interventions against cancer. After the completion of the qHTS against the Molecular Libraries Small Molecular Repository (MLSMR), cherry picked compounds were re-affirmed in the primary qHTS pol beta assay and further characterized in several follow-up assays. An E. coli Klenow exo- fragment assay was used as a counter screen assay. The Klenow exo- fragment is a large protein fragment of DNA polymerase which lack exonuclease activity. Measuring compounds activity against the Klenow exo- fragment helps identifying promiscuous compounds. […] NIH Chemical Genomics Center [NCGC] NIH Molecular Libraries Probe Centers Network [MLPCN] MLPCN Grant: MH090863-01 Assay Submitter (PI): Samuel Wilson, National Institute of Environmental Health Sciences (NIEHS), NIH Assay Submitter (PI): Samuel Wilson, National Institute of Environmental Health Sciences (NIEHS), NIH
A stepwise description of the 1536-well assay is shown as described in primary assay. Three microliters of reagents (buffer in column 3 and 4 as negative control and 5nM Klenow enzyme in columns 1, 2, and 5-48) will be dispensed into 1,536-well black solid-bottomed plate. Compounds (23nl) will be transferred via Kalypsys pin tool equipped with 1536-pin array (10nl slotted pins, V&P Scientific, San Diego, CA). The plates will then be incubated for 15 min at room temperature, and 1 µl substrate of tripartate ds DNA (50nM final concentration) will be added to start the reaction and kinetically read twice at 0 min and 10 min on ViewLux reader.

| Compound | activity change, negative = inhibition [%] |
| --- | --- |
| Cc1c(CCC(=O)O)c(=O)oc2c(C)c(OCc3ccccc3Cl)ccc12 | -24.9 |
| CCOc1ccccc1/C=c1\sc2nc(-c3ccco3)nn2c1=O | -37.9 |
| Cc1ccc2nc(-c3ccncc3)cc(C(=O)Nc3ccc(OC(F)F)cc3)c2c1 | -10.5 |
| O=C(c1cc2c(s1)CCC2)N1CCN(c2ccccc2)CC1 | -32 |
| O=C(CN1CCN(S(=O)(=O)c2cc(Cl)ccc2Cl)CC1)c1ccc(O)c(O)c1 | -17.8 |
| COc1ccc(Cc2nnc(NC(=O)Cc3cccs3)s2)cc1 | -32.8 |
| Cc1ccc(C(=O)Oc2coc(CSc3nnc(NC(=O)c4cccs4)s3)cc2=O)cc1C | -19.3 |
| COc1cc([C@H](Cc2ccccc2)NC(C)=O)oc(=O)c1 | -12.9 |
| O=C(Nc1ccc(S(=O)(=O)Nc2nccs2)cc1)c1cc(-c2ccncc2)nc2ccccc12 | -1.27 |
| Cc1c(CC(=O)N2CCN(C(=O)C3COc4ccccc4O3)CC2)c(=O)oc2c(O)c(O)ccc12 (stereo not given) | -21.1 |
